About 83,000 compounds went through this panel and 20% of them were active in at least one assay; those are over-represented in the sample as a whole.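 Interpretation: 100, growth as untreated; towards 0, rising growth inhibition; 0, no net growth; 0 to -100, cell death. Compounds scoring below 10 were considered active.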 A number with no mark means an inactive call. Activity calls are given as the source filed them.
Experiments:
Assay in all cases: NCI-60 one-dose screen, 48 h (100 = growth as untreated, 0 = no growth, -100 = all killed)
SR leukemia = conditions: 10 µM unless noted
OVCAR-8 ovarian = conditions: 10 µM unless noted
OVCAR-5 ovarian = conditions: 10 µM unless noted
SK-OV-3 ovarian = conditions: 10 µM unless noted
IGROV1 ovarian = conditions: 10 µM unless noted
OVCAR-3 ovarian = conditions: 10 µM unless noted
HS 578T breast = conditions: 10 µM unless noted
NCI/ADR-RES ovarian = conditions: 10 µM unless noted
T-47D breast = conditions: 10 µM unless noted
BT-549 breast = conditions: 10 µM unless noted
MDA-MB-435 melanoma = conditions: 10 µM unless noted
SW-620 colon = conditions: 10 µM unless noted
MCF7 breast = conditions: 10 µM unless noted
HCT-116 colon = conditions: 10 µM unless noted
HCC-2998 colon = conditions: 10 µM unless noted
KM12 colon = conditions: 10 µM unless noted
OVCAR-4 ovarian = conditions: 10 µM

Row | SMILES | growth (SR leukemia) | growth (OVCAR-8 ovarian) | growth (OVCAR-5 ovarian) | growth (SK-OV-3 ovarian) | growth (IGROV1 ovarian) | growth (OVCAR-3 ovarian) | growth (HS 578T breast) | growth (NCI/ADR-RES ovarian) | growth (T-47D breast) | growth (BT-549 breast) | growth (MDA-MB-435 melanoma) | growth (SW-620 colon) | growth (MCF7 breast) | growth (HCT-116 colon) | growth (HCC-2998 colon) | growth (KM12 colon) | growth (OVCAR-4 ovarian)
1 | CC1(C)[C@@H](NOCCCN)CC[C@]2(C)[C@H]3C(=O)C=C4[C@@H]5C[C@](C)(C(=O)O)CC[C@]5(C)CC[C@@]4(C)[C@]3(C)CC[C@@H]12 | 17.9% [100 µM] | -25.9% [100 µM] (active) | -100% [100 µM] (active) | -23.7% [100 µM] (active) | -88.5% [100 µM] (active) | -50.1% [100 µM] (active) | -22.8% [100 µM] (active) | -34.2% [100 µM] (active) | -29.8% [100 µM] (active) | -23.2% [100 µM] (active) | -59.1% [100 µM] (active) | -43.3% [100 µM] (active) | -25.2% [100 µM] (active) | -87.4% [100 µM] (active) | -50% [100 µM] (active) | -65.8% [100 µM] (active) | 
2 | CCN=Cc1c(O)c(O)c(C(C)C)c2cc(C)c(-c3c(C)cc4c(C(C)C)c(O)c(O)c(C=NCC)c4c3O)c(O)c12 | 27% | 39.2% | 63.4% |  | 46.8% | 32.5% | 57.8% | 47.9% | 35% |  | 68.1% | 29.2% | 27.3% | 22.5% | 38.9% | 21.3% | 31.7%
3 | CCCc1cc2cc(-n3nc(C)c4c3CC(C)(C)CC4=O)cc(NC3CCSCC3)c2c(=O)[nH]1 | 33.8% | 79% | 97% |  | 74.1% | 87% | 79.2% | 82.2% | 54.7% |  | 26.5% | 32.4% | 36.5% | 19.8% | 46.9% | 41.7% | 97.5%
4 | Cc1cc(SC#N)ncn1 | 109% | 96.2% | 115% | 105% |  | 100% | 105% | 103% | 104% | 126% | 107% | 106% | 93.3% | 99.5% |  | 104% | 103%
5 | CC(=O)Nc1ccc(C=Nc2ccc3ccccc3c2)cc1 | 104% | 108% | 117% | 109% | 105% | 122% |  | 115% | 108% | 102% | 112% | 106% | 92.3% | 101% | 92.1% | 108% | 108%
6 | COc1cc(-c2nc(SCCC(C)C)nc(Nc3ccc(S(N)(=O)=O)cc3)c2C#N)cc(OC)c1OC | -18.5% (active) | 29.9% | 53.9% | 76.5% | 40.5% | 32.5% | 40.5% | 37.6% |  | 27.6% | 22.2% | 36.3% | 16.9% | 3.77% (active) | 35.2% | 19.9% | 19.8%
7 | Cc1ccc(S(=O)(=O)Oc2ccc([N+](=O)[O-])cc2[N+](=O)[O-])cc1 | 56.6% | 78.8% | 111% | 119% |  | 107% | 123% | 85.1% | 94.5% | -8.38% (active) | 25.2% | 18.4% | 70.7% | 5.12% (active) | 99.8% | 102% | 63.6%
8 | Oc1ccc(N=Nc2nccs2)c(O)c1 | 8.21% (active) | 36.4% | 87.5% | 78.2% | 42.9% | -1.86% (active) | 80.2% | 12.4% | 58.1% |  | 64.4% | 41.3% | 57.1% | 5.98% (active) | 73.4% | 51.7% | 25.9%
9 | CCCN1CC(c2ccc(OC)c(OC)c2)=C(c2cn(C(=O)OCC)c3ccccc23)C1=O | 25.3% | 71.5% | 83.1% |  | 40.2% | 2% (active) | 48.1% | 29.5% | 36.5% | 58.6% | -10.5% (active) | 31.5% | 20.4% | 21% | 78.3% | 32.3% | 62.3%
10 | Cn1cc(-c2noc(-c3cn(C)c4ncc(Br)cc34)n2)c2cc(Cl)ccc21 | 44.3% | 99.7% | 70.5% | 62.8% | 54.2% | 44.2% | 65.8% | 58.5% | 31.6% |  | 68.3% | 39.9% | 65.9% | 35.2% | 93.9% | 75.7% | -25.7% (active)
11 | CC(=O)OC[C@]12CC[C@@H]([C@@H](C)C(N)=O)[C@@H]1[C@H]1CC[C@@H]3[C@@]4(C)CC[C@H](OC(C)=O)C(C)(C)[C@@H]4CC[C@@]3(C)[C@]1(C)CC2 | 10.8% [100 µM] | -31.7% [100 µM] (active) | -77.4% [100 µM] (active) | -11.9% [100 µM] (active) | -71.3% [100 µM] (active) | -76.2% [100 µM] (active) | -33% [100 µM] (active) | -57.3% [100 µM] (active) | -8.82% [100 µM] (active) | -55.1% [100 µM] (active) | -63.8% [100 µM] (active) | -55.1% [100 µM] (active) | -45.6% [100 µM] (active) | -84.2% [100 µM] (active) | -68.1% [100 µM] (active) | -62.1% [100 µM] (active) | 
12 | O=C(COc1cccc(/C=C2\Oc3ccccc3C2=O)c1)c1ccc([N+](=O)[O-])cc1 | 80.9% | 97.1% | 97.1% | 121% |  | 88.5% | 98.4% | 79.1% | 51.6% | 110% | 116% | 113% | 50.7% | 92.2% | 96.8% | 110% | 97%
13 | COc1cccc(-c2[nH]c(=S)ncc2C(=O)c2ccccc2)c1 | 28.3% | 97.4% | 93.8% | 107% | 77.2% | 83.2% |  | 91.8% | 104% | 73.9% | -20% (active) | 66.6% | 69.8% | 61.3% | 102% | 51.5% | 94.9%
14 | CCCC(NC(=O)OCc1ccccc1)C(=O)O (centres undefined) | 121% | 93.5% | 94.8% | 119% |  | 106% | 71.9% | 60.4% | 99.6% |  | 109% | 97.9% | 96% | 98.1% |  | 109% | 106%
15 | CCOc1ccccc1/C=N\Nc1ccc(S(=O)(=O)c2ccc(N/N=C/c3ccccc3OCC)cc2)cc1 | 94.8% | 93.1% | 95% | 87.6% | 76% |  | -24.9% (active) | 92.8% | 75.6% | 83.4% | 99.3% | 97.9% |  | 87.5% | 107% | 91.5% | 96.6%
16 | CC(=O)CC(=O)SC1=NCCS1 | 102% | 99.3% | 117% | 112% | 140% | 113% |  | 113% | 104% | 116% | 106% | 97.7% | 108% | 116% | 112% | 102% | 109%
17 | COc1ccc(C(=O)c2nccc3cc(OC)c(OC)cc23)cc1OC | 102% | 94.3% | 86.5% | 108% |  | 87.2% | 98% | 83.9% |  |  | 119% | 96% |  | 92.9% |  | 104% | 108%
18 | O=C1CC(c2ccccc2)Cc2nc3ccc(Cl)cc3cc21 (centres undefined) | 13% | 22.4% | 26.4% | 47.2% | 16.5% | -29.1% (active) |  | 7.96% (active) | 75.5% | 4.62% (active) | -38.6% (active) | 23% | 54% | 5.45% (active) | 5.28% (active) | 1.73% (active) | 48.7%
19 | COc1ccc(-c2cc(-c3ccc(Cl)cc3)nc(SCCCCCCC(=O)NO)n2)cc1 | 4.61% (active) | 21.1% | 34.1% | 20.1% | 11.1% | 39% | 55.5% | 2.26% (active) | -2.44% (active) |  | 39.2% | 25.5% | 22.1% | 14.9% | 59.8% | 45.9% | 56.5%
